In PubChem BioAssay (NCATS):
Results filed as inconclusive are left out. Unmarked numbers belong to inactive results. Activity calls are given as the source filed them. Calls come from the whole dose curve; as a rule, active = well fitted inhibition curve with a large enough effect; inconclusive = small, poorly fitted or top-dose-only effect; inactive = no such curve, though single readings can be large or run the other way.

Target: N-terminal Xaa-Pro-Lys N-methyltransferase 1 (Homo sapiens) (UniProt Q9BV86)
Assay: qHTS Assay for Inhibitors of N-terminal methyltransferase 1 (NTMT1): LOPAC validation of the NTMT1 SAHH-coupled ThioGlo3 Assay (AID 1347143);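 note: SAH from peptide methylation measured as thiol fluorescence via SAHH coupling and ThioGlo3; nearly all actives have a fitted effect of over 70% in size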; for activity change, negative = inhibition: % is set by controls: 0 for no effect and ±100 for the full control effect
Settings: recombinant NTMT1, SAHH-coupled ThioGlo3 fluorescence; series mostly up to 114 µM; activity change, negative = inhibition: at the top concentration
Method in brief: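 NTMT1 125nM + cpds (various conc.), 1 min RT; add SAM 100uM/SAHH 10uM/ThioGlo3 15uM (addition mix). SAHH-coupled thiol detection, Ex340/Em450, t0 and 30 min RT; signal normalized to background. LOPAC 1280-cpd pilot.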
Potency is the fitted concentration of half-maximal effect.

Sequence of N-terminal Xaa-Pro-Lys N-methyltransferase 1 (Homo sapiens) (Q9BV86 whole entry, looked up): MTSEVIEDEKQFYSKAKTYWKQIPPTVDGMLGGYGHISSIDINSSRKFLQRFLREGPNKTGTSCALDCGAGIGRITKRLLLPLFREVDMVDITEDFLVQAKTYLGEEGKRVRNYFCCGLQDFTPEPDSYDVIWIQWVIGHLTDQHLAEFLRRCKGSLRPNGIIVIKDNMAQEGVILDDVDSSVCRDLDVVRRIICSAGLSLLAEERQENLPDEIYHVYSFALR

SMILES | Potency | activity change, negative = inhibition [%]
N#C/C(=C\c1ccc(-c2cc(Cl)ccc2Cl)o1)C(=O)Nc1cccc2ncccc12 | 56.2 µM (active) | 
NCCCCC(=O)O |  | -8.55
CC(C)NC[C@@H](O)c1ccc(O)c(O)c1 | 50.1 µM (active) | 
Nc1nc2c(ncn2[C@@H]2O[C@H](CO)[C@@H](O)[C@@H]2O)c(=O)[nH]1 |  | -10.9
CN1C2CC(OC(=O)[C@H](CO)c3ccccc3)CC1C1OC12 (some centres undefined) |  | -10.9
S=c1[nH]c(-c2ccccc2)cn1-c1ccccc1 | 6.31 µM (active) | 
Cc1cc(NC2CCCCC2)nc(-n2nc(C)cc2C)n1 |  | -24.8
Cn1c(=O)c(-c2c(Cl)cccc2Cl)cc2cnc(Nc3ccc(N4CCOCC4)cc3)nc21 | 56.2 µM (active) | 
Nc1nc(OCC2CCCCC2)c2[nH]cnc2n1 |  | -15.5
NCCCS(=O)(=O)O |  | -19.2
CCCCCCCCCCCCCCCCCCN(CCCCCCCCCCCCCCCCCC)CCCN(CCO)CCO |  | -13.1
O=Nc1ccc2oc(=O)ccc2c1 | 4.47 µM (active) | 
Oc1ccc(C2CNCc3sccc32)cc1O (centres undefined) | 35.5 µM (active) | 
CN=c1nc(-c2ccccc2)n(-c2ccccc2)s1 | 0.316 µM (active) | 
NO |  | -27.7
C=CC(N)CCC(=O)O (centres undefined) |  | -18.8
COc1ccc2c(c1)CCC1C2CC[C@@]2(C)C1CC[C@@H]2NCCCCCCN1C(=O)CCC1=O (some centres undefined) |  | -7.78
C[C@@H](CN1CCC(Cc2ccccc2)CC1)[C@@H](O)c1ccc(O)cc1 |  | -10.6
Cc1cn([C@H]2CC(N=[N+]=[N-])[C@@H](CO)O2)c(=O)[nH]c1=O (some centres undefined) |  | -8.64

SMILES | Potency | activity change, negative = inhibition [%]
Oc1cc(O)cc(/C=C/c2ccc(O)c(O)c2)c1 | 35.5 µM (active) | 
CC[C@H]1OC(=O)[C@H](C)C(O[C@H]2C[C@@](C)(OC)[C@@H](O)[C@H](C)O2)[C@H](C)[C@@H](OC2O[C@H](C)C[C@H](N(C)C)[C@H]2O)[C@](C)(O)C[C@@H](C)CN(C)[C@H](C)[C@@H](O)[C@]1(C)O (some centres undefined) |  | -0.0241
O=C1NC(=O)/C(=C/c2ccc(-c3ccc(F)cc3O)o2)S1 | 44.7 µM (active) | 
COCCOc1cc2nc[nH]c(=O)c2cc1OCCOC |  | -8.06
Nc1ccn([C@H]2O[C@H](CO)[C@@H](O)C2(F)F)c(=O)n1 |  | -26.3
C=C[C@H]1CN2CC[C@@H]1C[C@@H]2[C@@H](O)c1ccnc2ccc(OC)cc12 | 56.2 µM (active) | 
O=C1NC(O)=NC1(c1ccccc1)c1ccccc1 |  | -3.04
CN(C)CCC(c1ccc(Cl)cc1)c1ccccn1 (centres undefined) |  | -10.4
CC(C)(C)c1ccc(S(=O)(=O)/C=C/C#N)cc1 | 4.47 µM (active) | 
Cn1c(=O)c2[nH]c(-c3ccccc3)nc2n(C)c1=O | 79.4 µM (active) | 
CC(=O)SCC[N+](C)(C)C |  | 145
CCCN(CC1CC1)c1nc(C)nc(Nc2c(Cl)cc(Cl)cc2Cl)c1Cl |  | 30.1
CC1(C)CCC=[N+]1[O-] |  | -15.8
C#C[C@]1(O)CC[C@H]2[C@@H]3CCC4=Cc5oncc5CC4(C)[C@H]3CCC21C (some centres undefined) |  | -19.5
Brc1cc2c(cc1[C@H]1Nc3ccccc3[C@H]3C=CC[C@H]31)OCO2 |  | -3.24
CN(C)C(N)=NCCC[C@H](N)C(=O)O |  | -21.6
O=C(O)CC1CCCc2ccccc2C1O (centres undefined) |  | -7.86
CO[C@H]1O[C@@H]2O[C@]3(C)CC[C@@H]4[C@@H](C)CC[C@H]([C@H]1C)[C@]24OO3 |  | -21.1

System: Zika virus NS2B-NS3 protease (unlinked)
Assay: Optimization of GU AMC qHTS for Zika virus inhibitors: Unlinked NS2B-NS3 protease assay (AID 1347151); note: nearly all actives have a fitted effect of over 80% in size;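 for activity change, negative = inhibition: 0% = no-inhibitor control and -100% = no-enzyme control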
Settings: recombinant ZIKV NS2B-NS3 protease, fluorogenic AMC substrate; series mostly up to 52.5 µM; activity change, negative = inhibition: at the top concentration
Method in brief: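 Percent inhibition is derived from the 15-min change in AMC fluorescence, normalized against no-inhibitor and no-enzyme controls, then fitted to a 4-parameter Hill curve. Aprotinin was the intraplate control.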

SMILES | Potency | activity change, negative = inhibition [%]
N#C/C(=C\c1ccc(-c2cc(Cl)ccc2Cl)o1)C(=O)Nc1cccc2ncccc12 | 26.7 µM (active) | 
NCCCCC(=O)O |  | 0.718
CC(C)NC[C@@H](O)c1ccc(O)c(O)c1 |  | 7.14
Nc1nc2c(ncn2[C@@H]2O[C@H](CO)[C@@H](O)[C@@H]2O)c(=O)[nH]1 |  | 8.31
CN1C2CC(OC(=O)[C@H](CO)c3ccccc3)CC1C1OC12 (some centres undefined) |  | -0.583
S=c1[nH]c(-c2ccccc2)cn1-c1ccccc1 | 26.7 µM (active) | 
Cc1cc(NC2CCCCC2)nc(-n2nc(C)cc2C)n1 |  | -9.89
Cn1c(=O)c(-c2c(Cl)cccc2Cl)cc2cnc(Nc3ccc(N4CCOCC4)cc3)nc21 |  | 3.83
Nc1nc(OCC2CCCCC2)c2[nH]cnc2n1 |  | -10.4
NCCCS(=O)(=O)O |  | -3.65
CCCCCCCCCCCCCCCCCCN(CCCCCCCCCCCCCCCCCC)CCCN(CCO)CCO |  | 13
O=Nc1ccc2oc(=O)ccc2c1 |  | -5.26
Oc1ccc(C2CNCc3sccc32)cc1O (centres undefined) |  | -20.5
CN=c1nc(-c2ccccc2)n(-c2ccccc2)s1 |  | 0.576
NO |  | 3.94
C=CC(N)CCC(=O)O (centres undefined) |  | -5.49
COc1ccc2c(c1)CCC1C2CC[C@@]2(C)C1CC[C@@H]2NCCCCCCN1C(=O)CCC1=O (some centres undefined) |  | 9.26
C[C@@H](CN1CCC(Cc2ccccc2)CC1)[C@@H](O)c1ccc(O)cc1 |  | -3.84
Cc1cn([C@H]2CC(N=[N+]=[N-])[C@@H](CO)O2)c(=O)[nH]c1=O (some centres undefined) |  | 0.0256

SMILES | Potency | activity change, negative = inhibition [%]
Oc1cc(O)cc(/C=C/c2ccc(O)c(O)c2)c1 | 23.8 µM (active) | 
CC[C@H]1OC(=O)[C@H](C)C(O[C@H]2C[C@@](C)(OC)[C@@H](O)[C@H](C)O2)[C@H](C)[C@@H](OC2O[C@H](C)C[C@H](N(C)C)[C@H]2O)[C@](C)(O)C[C@@H](C)CN(C)[C@H](C)[C@@H](O)[C@]1(C)O (some centres undefined) |  | 7.28
O=C1NC(=O)/C(=C/c2ccc(-c3ccc(F)cc3O)o2)S1 | 21.2 µM (active) | 
COCCOc1cc2nc[nH]c(=O)c2cc1OCCOC |  | -7.81
Nc1ccn([C@H]2O[C@H](CO)[C@@H](O)C2(F)F)c(=O)n1 |  | -0.75
C=C[C@H]1CN2CC[C@@H]1C[C@@H]2[C@@H](O)c1ccnc2ccc(OC)cc12 | 26.7 µM (active) | 
O=C1NC(O)=NC1(c1ccccc1)c1ccccc1 |  | 3.85
CN(C)CCC(c1ccc(Cl)cc1)c1ccccn1 (centres undefined) |  | 11.8
CC(C)(C)c1ccc(S(=O)(=O)/C=C/C#N)cc1 |  | 5.99
Cn1c(=O)c2[nH]c(-c3ccccc3)nc2n(C)c1=O | 4.74 µM (active) | 
CC(=O)SCC[N+](C)(C)C |  | 4.42
CCCN(CC1CC1)c1nc(C)nc(Nc2c(Cl)cc(Cl)cc2Cl)c1Cl |  | -22.3
CC1(C)CCC=[N+]1[O-] |  | 4.49
C#C[C@]1(O)CC[C@H]2[C@@H]3CCC4=Cc5oncc5CC4(C)[C@H]3CCC21C (some centres undefined) |  | -2.09
Brc1cc2c(cc1[C@H]1Nc3ccccc3[C@H]3C=CC[C@H]31)OCO2 |  | -8.63
CN(C)C(N)=NCCC[C@H](N)C(=O)O |  | 1.36
O=C(O)CC1CCCc2ccccc2C1O (centres undefined) |  | -0.468
CO[C@H]1O[C@@H]2O[C@]3(C)CC[C@@H]4[C@@H](C)CC[C@H]([C@H]1C)[C@]24OO3 |  | 7.24
